The record followed here is PubChem BioAssay (NCATS).

Several values for one entry are separate records, joined by “and”; a condition that tells them apart may be missing. Equal values may be shown once. Records with an inconclusive call do not appear. A number with no mark means an inactive call. Activity calls are given as the source filed them. Unless noted, calls follow the shape of the dose curve; as a rule, active = well fitted curve in the direction sought with a large enough effect; inconclusive = small, poorly fitted or top-dose-only effect, or another doubt; inactive = no such curve, though single readings can be large; an effect the other way counts as inactive or inconclusive.

Assay [1] concerns the target Cellular tumor antigen p53 (Homo sapiens) (UniProt P04637). As to the kind of experiment: Primary qHTS for small molecule compounds that upregulate eGFP-tagged delta133p53alpha (in N-terminal) cells. (AID 2060322).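 Also: series mostly up to about 56 µM; 0% = DMSO vehicle and 100% = reference activator; nearly all actives have a fitted effect of over 75% in size.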 The following applies: NCI-H358 eGFP-delta133p53alpha fluorescence, 24 h; activation: stronger effect = higher value. The method, boiled down:
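NCI-H358 cells pre-induced 24 h with 10 ng/ml doxycycline to express N-terminal eGFP-delta133p53alpha, then dosed 24 h at 37C without doxycycline; fixed, Hoechst-stained, GFP intensity by laser scanning cytometry, normalized to DMSO (0%) and 57.5 uM 5-azacytidine (100%).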
On the technique in general: Quantitative high-throughput screening tests each substance at several concentrations.

In assay [2] the target is Aldehyde dehydrogenase, mitochondrial (Homo sapiens) (UniProt P05091). Kind of assay: qHTS for Inhibitors of the Aldehyde Dehydrogenase Family (ALDH2) Validation screens (AID 2061302; active = well fitted inhibition curve with a large enough effect; title and protocol of this record describe different tests; also: potency is read from the fitted curve at half-maximal effect).
The target in assay [3] is Cellular tumor antigen p53 (Homo sapiens) (UniProt P04637). As to the kind of experiment: Primary qHTS for small molecule compounds that upregulate eGFP-tagged delta133p53alpha (in C-terminal) cells. (AID 2060324).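 Also: 0% = DMSO wells and 100% = 57.5 µM 5-azacytidine.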 In short, it runs like this:
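NCI-H358 cells pre-induced 24 h with 100 ng/ml doxycycline to express delta133p53alpha-eGFP, then dosed in doxycycline-free medium for 24 h at 37C. Fixed, Hoechst-stained; GFP intensity by laser scanning cytometry, normalized to DMSO wells.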

Assay [4] addresses Retinaldehyde dehydrogenase 3 (Homo sapiens) (UniProt P47895). Kind of assay: qHTS for Inhibitors of the Aldehyde Dehydrogenase Family (ALDH1A3) Primary screen (AID 2061315).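 Also: plate controls were DMSO vehicle for no effect and reference inhibitor for full effect.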
The nature of assay [5]: BET inhibitor-based combinations targeting novel dependencies in MECOM-rearranged (r) AML: SET-2 cell line (AID 2202231).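 Also: plate controls were DMSO treated cells for no effect and wells without cells for full effect; nearly all actives have a fitted effect of over 35% in size.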 Conditions: SET-2 AML cells viability, CellTiter-Glo luminescence, 48 h; viability: stronger effect = lower value, series mostly up to about 46 µM. The method, boiled down:
(§1)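 Cells were plated at 500 per well and exposed to an 11-point dose series of each drug for 48 hr. Viability was measured by CellTiter-Glo luminescence, normalized to DMSO and empty-well controls, and summarized as AUC and per-cell-line Z-AUC.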
Background: Cellular ATP, detected with luciferase, serves as a proxy for viable cell number.

A short description of assay [6]: BET inhibitor-based combinations targeting novel dependencies in MECOM-rearranged (r) AML: OCI-AML3 cell line (AID 2202232). Also: nearly all actives have a fitted effect of over 35% in size. Also: potency is read from the fitted curve at half-maximal effect. Conditions: Potency: OCI-AML3 viability. In short, it runs like this: as §1
Assay [7] can be described thus: BET inhibitor-based combinations targeting novel dependencies in MECOM-rearranged (r) AML: MV-4-11 cell line (AID 2202233). Also: nearly all actives have a fitted effect of over 45% in size. Also: potency is read from the fitted curve at half-maximal effect. In short, it runs like this: (§2)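 Activity is given as area under the curve and as Z-AUC, mean-centred within each cell line. It comes from 11-point dose curves normalized to DMSO and empty wells. CellTiter-Glo luminescence was read after 48 hr drug exposure of 500 cells/well.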

Assay [8] is described as follows: BET inhibitor-based combinations targeting novel dependencies in MECOM-rearranged (r) AML: HNT-34 cell line (AID 2202234).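 Also: plate controls were vehicle wells for no effect and cell-free wells for full effect; nearly all actives have a fitted effect of over 35% in size.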 The method, boiled down:
as §2

Assay [9] can be described thus: BET inhibitor-based combinations targeting novel dependencies in MECOM-rearranged (r) AML: UCSD-AML1 cell line (AID 2202235). Also: nearly all actives have a fitted effect of over 40% in size. In short, it runs like this: as §2
Assay [10] in a line: BET inhibitor-based combinations targeting novel dependencies in MECOM-rearranged (r) AML: AML-191 cell line (AID 2202236;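 also: plate controls were vehicle wells for no effect and wells without cells for full effect; nearly all actives have a fitted effect of over 35% in size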). The method, boiled down: as §1
Assay [11] is described as follows: BET inhibitor-based combinations targeting novel dependencies in MECOM-rearranged (r) AML: AML-194 cell line (AID 2202237;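 also: plate controls were vehicle wells for no effect and wells without cells for full effect; nearly all actives have a fitted effect of over 40% in size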). The method, boiled down:
as §1

The target in assay [12] is Retinaldehyde dehydrogenase 3 (Homo sapiens) (UniProt P47895). As to the kind of experiment: qHTS for Inhibitors of the Aldehyde Dehydrogenase Family (ALDH1A3) Validation screen (AID 2061312). Also: % is scaled to controls: 0 for no effect and ±100 for the full control effect; nearly all actives have a fitted effect of over 45% in size.
For assay [13], the target named is Retinal dehydrogenase 2 (Homo sapiens) (UniProt O94788). Kind of assay: qHTS for Inhibitors of the Aldehyde Dehydrogenase Family (ALDH1A2) Confirmation screens (AID 2061314). Also: potency is read from the fitted curve at half-maximal effect; nearly all actives have a fitted effect of over 65% in size.
Assay [14] deals with Aldehyde dehydrogenase 1A1 (Homo sapiens) (UniProt P00352). Kind of assay: qHTS for Inhibitors of the Aldehyde Dehydrogenase Family (ALDH1A1) Confirmatory screens (AID 2061316). Also: potency is read from the fitted curve at half-maximal effect; nearly all actives have a fitted effect of over 65% in size.

In general, viability refers to a read-out of living cells in per cent, often relative to untreated cells.

Chain of Cellular tumor antigen p53 (Homo sapiens) (P04637 whole entry, looked up): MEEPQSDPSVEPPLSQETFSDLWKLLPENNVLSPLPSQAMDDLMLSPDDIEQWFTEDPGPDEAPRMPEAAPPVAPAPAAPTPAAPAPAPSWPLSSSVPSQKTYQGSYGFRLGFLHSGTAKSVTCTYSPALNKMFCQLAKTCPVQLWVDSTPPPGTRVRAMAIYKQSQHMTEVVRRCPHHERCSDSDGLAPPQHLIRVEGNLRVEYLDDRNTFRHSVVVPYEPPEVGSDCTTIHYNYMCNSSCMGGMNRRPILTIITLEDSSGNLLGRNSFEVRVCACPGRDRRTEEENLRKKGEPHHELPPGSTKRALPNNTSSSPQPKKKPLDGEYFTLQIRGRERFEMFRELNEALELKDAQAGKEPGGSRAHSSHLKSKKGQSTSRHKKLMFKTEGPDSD

For the compound `CN1CCN(CCCN2c3ccccc3Sc3ccc(Cl)cc32)CC1`, in [1], the activation was 23.2% and -10.9% and -6.59%. In addition, in [2], the Potency entry is “inactive”.

As for `CC(C)(C)c1onc(OCP(=O)(O)O)c1CC(N)C(=O)O` (centres undefined), the activation in assay [1] was 5.95%. Besides, the Potency result in [2] is “inactive”.

Consider `COc1ccc(/C=C/C(=O)Nc2ccccc2C(=O)O)cc1OC`, for which the activation in assay [1] is 22.3% and 8.92%. For the same compound, the Potency result in assay [3], in assay [4], in assay [6], in assay [7], in assay [8] and in assay [9] was “inactive” each time. In addition, the Potency entry in assay [10] and in assay [11] was “inactive” each time. For the same compound, the viability in [5] was 104%.

On to `O=C1NC(=O)C(c2ccccc2[N+](=O)[O-])=C1Nc1ccc(O)c(Cl)c1`, for which, in assay [1], the activation was -20.1% and -30.9%. Besides, the Potency result in [3] was “inactive”. The Potency in assay [7] is 20.9 µM (active).

Regarding `NS(=O)(=O)c1cccc2c1c([N+](=O)[O-])cc1nc(O)c(O)nc12`, in [1], the activation is -8.06%. For the same compound, the Potency entry in assay [3] and in [12] was “inactive” each time. The Potency was 25.2 µM (active) in assay [13] and 12.7 µM (active) in [14].

Consider `O=C1c2c(O)cc(O)cc2OC(c2ccc(O)c(O)c2)C1O` (centres undefined), for which, in assay [1], the activation was 31.8% and -16.9%. The Potency result in [3] and in [12] was “inactive” throughout. Further, the Potency was 23.5 µM (active) in [6] and 18.6 µM (active) in [7]. The outcome in assay [9] was inactive.

Regarding `O=c1c(-c2ccc(O)cc2)coc2cc(OC3O[C@H](CO)[C@H](O)[C@H](O)[C@H]3O)cc(O)c12` (some centres undefined), in [1], the activation is 21%. Further, the Potency in assay [2] was 44.7 µM (active).

Take `CC1(C)NC(=O)N(c2ccc([N+](=O)[O-])c(C(F)(F)F)c2)C1=O`: the activation in assay [1] is -8.47% and -2.88% and -17.8%. Moreover, the Potency result in assay [3], in [12], in assay [6], in [7], in assay [8] and in assay [9] was “inactive” throughout. In addition, the Potency result in [10] and in [11] was “inactive” each time.
